Experimental data reported in PubChem BioAssay.

biological target: Calmodulin-1 (Homo sapiens) (UniProt P0DP23); assay: calcium-bound CALM1 binders on microarrays, profiling panel, artefact control for SMM control-protein annotation, biochemical, small-molecule microarray, Cy5-labelled CALM1, plus calcium (AID 1112); conditions: Cy5-CALM1 binding fluorescence, higher = more signal;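 also: score merges spot fluorescence with signal to noise from triplicate slides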

SMILES | composite z-score
COc1ccc([Si](C)(C)[C@H]2[C@H](CC(=O)N3CCC[C@H]3CO)O[C@@]3(C(=O)N(Cc4ccc(N5CCOC5=O)cc4)c4ccccc43)[C@@H]2C)cc1 | 0.0967
COc1cc(OC)c(C(O)C2C=CC3C(=O)N(Cc4ccccc4)C(=O)C3N2n2cnnc2)cc1Br (stereo not given) | 0.595
[N-]=[N+]=Nc1ccccc1C[C@@]1(C(=O)N2CCOCC2)N=C(c2ccc(OCCCO)cc2)O[C@@H]1c1ccccc1 | -0.258
Cc1ccc(C(C)CC(O)C2C=CC3C(=O)N(c4ccccc4)C(=O)C3N2Nc2ccccc2)o1 (stereo not given) | 0.125
CCOC(=O)C[C@H]1[C@H](OC(=O)c2ccc(C(=O)c3ccccc3)cc2)[C@@H](NC(=O)c2ccc(-c3ccccc3)cc2)c2cc(OCCCO)ccc2N1C(=O)Cc1ccc(OC)cc1 | -0.122
CCOC(=O)C1=C[C@@H](C(C)C)N(S(=O)(=O)c2ccc(C)cc2)[C@H]1c1ccc(C(F)(F)F)cc1 | -0.0824
C=C[C@H]1C(C(=O)OCC)=CC[C@@H](c2ccccc2)N1S(=O)(=O)c1ccc(C)cc1 | -0.0986
CCCCCCCCCCC(O)C1C=CC2C(=O)N(c3ccccc3)C(=O)C2N1Nc1ccc(C#N)cc1 (stereo not given) | 1.19
O=C1C[C@]2(c3ccc([N+](=O)[O-])cc3)C(=O)N(C3CC3)c3cc(CO)ccc3[C@H]2N1CC12CC3CC(CC(C3)C1)C2 | -0.87
C=C[C@H](C)[C@H](OC(=O)Nc1ccc(SC)cc1)c1ccc(OCCO)cc1 | -0.037
O=C1OCCC=C[C@H]2OC34C=CCN(c5ccc6ccccc6c5)C(=O)[C@H]3N(CCCO)C(=O)[C@@H]4C12 (stereo not given in full) | -0.885
CCCCN1CC=CC23O[C@@H]4/C=C\CCCOC(=O)C4[C@H]2C(=O)N(CCO)[C@@H]3C1=O (stereo not given in full) | 0.278
COc1cc2c(cc1O)C(c1cccs1)N(Cc1cc3c(cc1Br)OCO3)CC2 (stereo not given) | 0.602
CCCC[C@@H](O)C1=C(COc2ccccc2)C[C@H]2C(=O)N(Cc3ccccc3)C(=O)[C@H]2[C@H]1CO | -0.451
COc1cc(C(O)C2C=CC3C(=O)N(C)C(=O)C3N2Nc2ccccc2)cc(OC)c1OC (stereo not given) | 0.661
COCCOC(=O)N1C(=O)[C@@]2(c3cc(C#CCCO)ccc31)[C@H](c1ccc(OCCO)cc1)N1[C@H](c3ccccc3)[C@H](c3ccccc3)OC(=O)[C@H]1[C@@H]2C(=O)Nc1nc2ccccc2s1 | 0.682
C=CCNC(=O)[C@@H]1[C@H]2C(=O)O[C@H](c3ccccc3)[C@H](c3ccccc3)N2[C@H](c2ccc(OCCO)cc2)[C@@]12C(=O)N(C(=O)OCCOC)c1ccc(C#Cc3ccc(OC)cc3)cc12 | 0.169
N#Cc1ccc(NN2C(C(O)c3ccc(Br)cc3)C=CC3C(=O)N(c4ccccc4)C(=O)C32)cc1 (stereo not given) | 0.141
CCCC=C(CCC)[C@@H](NC(=O)C(C)(C)C)c1ccc(C(=O)OC)cc1 | 1.43
CO[C@H]1O[C@H](CO)[C@@H](OC(=O)Nc2ccc(Br)cc2)[C@@H]2OC(=O)[C@@H](Cc3ccccc3)C/C=C/C[C@H](Cc3ccccc3)C(=O)O[C@@H]12 | 0.149
C#CCN(Cc1ccccc1Br)[C@H](/C=C/c1ccccc1)[C@@H](O)Cc1ccccc1 | 0.41
CCCCCN1CC=CC23O[C@@H]4/C=C\CCCOC(=O)C4[C@H]2C(=O)N(C(C)CO)[C@@H]3C1=O (stereo not given in full) | -0.254
CCCCCN1CC=CC23O[C@@H]4C=CCCOC(=O)C4[C@H]2C(=O)N(CCCCCCO)[C@@H]3C1=O (stereo not given in full) | -0.533
NC(=O)[C@@]1(Cc2ccccc2)COC(c2ccc(OCCCO)cc2)=N1 | 1.2
COC(=O)[C@@]1(Cc2ccc(OC)cc2)[C@H]2c3cc(C(=O)N4CCCC4)n(CCO)c3C[C@H]2CN1C(=O)c1ccccc1 | 0.173

system: not listed separately; assay: small-molecule microarray binders of probe aWnt5a, primary screen, biochemical, biotinylated probe, 635/667 nm fluorescence (AID 1113); conditions: higher = more signal;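 also: score merges 667 nm fluorescence intensity with signal-to-noise per printed feature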

SMILES | composite z-score
O=C(O)[C@@H]1[C@@H]2C(=O)N(c3ccccc3)C(=O)[C@@H]2C[C@@H]1Sc1ccccc1 | 0.0676
CCCCN1CC=CC23O[C@@H]4/C=C\CCC(C)OC(=O)C4[C@H]2C(=O)N(CCCO)[C@@H]3C1=O (stereo not given in full) | -0.252
CN(C)C(=O)[C@]1(CCC(=O)OC(C)(C)C)N=C(c2ccc(OCCCO)cc2)O[C@@H]1c1ccccc1CN=[N+]=[N-] | 0.26
CCCCCC1=C2CNC(C)(C(=O)OC)C=C2C(C)C1=O (stereo not given) | -0.0519
CCOC(=O)C[C@H]1[C@H](OC(=O)c2cc3ccccc3oc2=O)[C@@H](NC(=O)c2ccc3ccccc3n2)c2cc(OCCCO)ccc2N1C(=O)Cc1ccc(OC)cc1 | 0.0297
CS(=O)(=O)CCOC(=O)C1=CC(CCCO)=CC(c2ccc(CN3CCCC3)cc2)N(Cc2sc3ccccc3c2Cl)C=C1C(=O)OCCS(C)(=O)=O (stereo not given) | -0.0297
NC(=O)NCC#Cc1ccc2c(c1)[C@]1(C(=O)N2)[C@H](c2ccccc2OCCO)N2[C@H](c3ccccc3)[C@H](c3ccccc3)OC(=O)[C@H]2[C@@H]1C(=O)NC[C@H](O)c1ccccc1 | -0.0981
CC(C)N1C(=O)c2ccccc2[C@@H](C(=O)NCCN2CCOCC2)[C@@H]1c1ccc(CO)cc1 | -0.256
COCCOC(=O)N1C(=O)[C@@]2(c3cc(C#CC4=CCCCC4)ccc31)[C@H](C(=O)Nc1nc3ccccc3s1)[C@H]1C(=O)O[C@H](c3ccccc3)[C@H](c3ccccc3)N1[C@@H]2c1ccc(O)cc1 | -0.15
COc1ccc(CCNC(=O)[C@@]2(Sc3ccc(C)cc3)CC(=O)N(Cc3ccccc3C(F)(F)F)[C@@H]2c2ccc(CO)cc2I)cc1 | -0.0792
COc1ccc([Si](C)(C)[C@H]2[C@H](CC(=O)N3CCC[C@H]3CO)O[C@@]3(C(=O)N(Cc4ccc(N5CCOC5=O)cc4)c4ccccc43)[C@@H]2C)cc1 | 0.0194
COc1cc(OC)c(C(O)C2C=CC3C(=O)N(Cc4ccccc4)C(=O)C3N2n2cnnc2)cc1Br (stereo not given) | 0.0173
[N-]=[N+]=Nc1ccccc1C[C@@]1(C(=O)N2CCOCC2)N=C(c2ccc(OCCCO)cc2)O[C@@H]1c1ccccc1 | 0.291
Cc1ccc(C(C)CC(O)C2C=CC3C(=O)N(c4ccccc4)C(=O)C3N2Nc2ccccc2)o1 (stereo not given) | 0.0802
CCOC(=O)C[C@H]1[C@H](OC(=O)c2ccc(C(=O)c3ccccc3)cc2)[C@@H](NC(=O)c2ccc(-c3ccccc3)cc2)c2cc(OCCCO)ccc2N1C(=O)Cc1ccc(OC)cc1 | -0.0236
CCOC(=O)C1=C[C@@H](C(C)C)N(S(=O)(=O)c2ccc(C)cc2)[C@H]1c1ccc(C(F)(F)F)cc1 | -0.0607
C=C[C@H]1C(C(=O)OCC)=CC[C@@H](c2ccccc2)N1S(=O)(=O)c1ccc(C)cc1 | 0.0077
CCCCCCCCCCC(O)C1C=CC2C(=O)N(c3ccccc3)C(=O)C2N1Nc1ccc(C#N)cc1 (stereo not given) | 0.203

SMILES | composite z-score
O=C1C[C@]2(c3ccc([N+](=O)[O-])cc3)C(=O)N(C3CC3)c3cc(CO)ccc3[C@H]2N1CC12CC3CC(CC(C3)C1)C2 | -0.148
C=C[C@H](C)[C@H](OC(=O)Nc1ccc(SC)cc1)c1ccc(OCCO)cc1 | -0.183
O=C1OCCC=C[C@H]2OC34C=CCN(c5ccc6ccccc6c5)C(=O)[C@H]3N(CCCO)C(=O)[C@@H]4C12 (stereo not given in full) | -0.294
CCCCN1CC=CC23O[C@@H]4/C=C\CCCOC(=O)C4[C@H]2C(=O)N(CCO)[C@@H]3C1=O (stereo not given in full) | -0.221
COc1cc2c(cc1O)C(c1cccs1)N(Cc1cc3c(cc1Br)OCO3)CC2 (stereo not given) | -0.0286
CCCC[C@@H](O)C1=C(COc2ccccc2)C[C@H]2C(=O)N(Cc3ccccc3)C(=O)[C@H]2[C@H]1CO | -0.161
COc1cc(C(O)C2C=CC3C(=O)N(C)C(=O)C3N2Nc2ccccc2)cc(OC)c1OC (stereo not given) | 0.233
COCCOC(=O)N1C(=O)[C@@]2(c3cc(C#CCCO)ccc31)[C@H](c1ccc(OCCO)cc1)N1[C@H](c3ccccc3)[C@H](c3ccccc3)OC(=O)[C@H]1[C@@H]2C(=O)Nc1nc2ccccc2s1 | -0.0977
C=CCNC(=O)[C@@H]1[C@H]2C(=O)O[C@H](c3ccccc3)[C@H](c3ccccc3)N2[C@H](c2ccc(OCCO)cc2)[C@@]12C(=O)N(C(=O)OCCOC)c1ccc(C#Cc3ccc(OC)cc3)cc12 | -0.27
N#Cc1ccc(NN2C(C(O)c3ccc(Br)cc3)C=CC3C(=O)N(c4ccccc4)C(=O)C32)cc1 (stereo not given) | 0.234
CCCC=C(CCC)[C@@H](NC(=O)C(C)(C)C)c1ccc(C(=O)OC)cc1 | 0.191
CO[C@H]1O[C@H](CO)[C@@H](OC(=O)Nc2ccc(Br)cc2)[C@@H]2OC(=O)[C@@H](Cc3ccccc3)C/C=C/C[C@H](Cc3ccccc3)C(=O)O[C@@H]12 | 0.218
C#CCN(Cc1ccccc1Br)[C@H](/C=C/c1ccccc1)[C@@H](O)Cc1ccccc1 | -0.128
CCCCCN1CC=CC23O[C@@H]4/C=C\CCCOC(=O)C4[C@H]2C(=O)N(C(C)CO)[C@@H]3C1=O (stereo not given in full) | -0.203
CCCCCN1CC=CC23O[C@@H]4C=CCCOC(=O)C4[C@H]2C(=O)N(CCCCCCO)[C@@H]3C1=O (stereo not given in full) | -0.168
NC(=O)[C@@]1(Cc2ccccc2)COC(c2ccc(OCCCO)cc2)=N1 | -0.0179
COC(=O)[C@@]1(Cc2ccc(OC)cc2)[C@H]2c3cc(C(=O)N4CCCC4)n(CCO)c3C[C@H]2CN1C(=O)c1ccccc1 | 0.433
